PubChem BioAssay (NCI)
Compounds without any hit were thinned out: in the full panel of roughly 79,000, 15% have a hit. A number with no mark means an inactive call. Active and inactive are the calls of the source. Cut-off read from the data, not from the text of the source: active = growth inhibition above about 70%; inactive = the rest.

Assays:
[1] = NCI Yeast Anticancer Drug Screen. Data for the rad52 strain (AID 147);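 note: 0% = growth of vehicle-treated control cultures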; conditions: S. cerevisiae rad52 mutant growth inhibition, active compounds read high
How it was run: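 Growth of repair-deficient yeast cells was compared between compound-treated and vehicle-treated cultures to give percent inhibition.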

[2] = NCI Yeast Anticancer Drug Screen. Data for the wt1 strain (AID 149);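 note: 0% = growth of vehicle-treated wt1 cultures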; conditions: S. cerevisiae wt1 strain (SPY 50644) growth inhibition, active compounds read high
How it was run: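 wt1 strain grown with compound or vehicle; inhibition taken from the growth difference.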

[3] = NCI Yeast Anticancer Drug Screen. Data for the rad50EPP+ strain (AID 151);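 note: 0% = growth of vehicle-treated control cultures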; conditions: S. cerevisiae rad50 mutant strain, active compounds read high
How it was run: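 Measured: growth inhibition of rad50EPP+ yeast. Reference: vehicle-treated controls. Screen uses strains with defined genetic alterations in DNA damage repair or cell cycle control.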

[4] = NCI Yeast Anticancer Drug Screen. Data for the mgt1 strain (AID 153); conditions: S. cerevisiae mgt1 mutant growth inhibition, active compounds read high
How it was run: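 Compounds were applied to mgt1 mutant yeast, and growth was then compared against vehicle-treated control cultures to give percent inhibition.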

[5] = NCI Yeast Anticancer Drug Screen. Data for the rad50 strain (AID 155);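 note: 0% = growth of vehicle-only cultures of the same strain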; conditions: S. cerevisiae rad50 strain growth inhibition, active compounds read high
How it was run: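 DNA repair mutant yeast, compound exposure, growth read-out; inhibition is taken relative to vehicle.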

[6] = NCI Yeast Anticancer Drug Screen. Data for the mec2-1 strain (AID 157); conditions: S. cerevisiae mec2-1 strain, active compounds read high
How it was run: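 Compounds were applied to mec2-1 yeast cells. Their growth was then compared with that of vehicle-treated cultures to give growth inhibition.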

[7] = NCI Yeast Anticancer Drug Screen. Data for the rad14 strain (AID 159);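 note: 0% = growth of vehicle-treated control cultures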; conditions: S. cerevisiae rad14 strain growth inhibition, active compounds read high
How it was run: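 DNA repair-defective yeast, compound-exposed; % growth inhibition derived by comparison with vehicle-treated controls.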

[8] = NCI Yeast Anticancer Drug Screen. Data for the CLN2oe strain (AID 163);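 note: 0% = growth of vehicle-only control cultures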; conditions: S. cerevisiae CLN2oe strain, active compounds read high
How it was run: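 Cells of an engineered yeast line with disturbed cell-cycle regulation are treated with compound. Inhibition of growth is then calculated relative to the vehicle-treated reference.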

[9] = NCI Yeast Anticancer Drug Screen. Data for the cln2 rad14 strain (AID 165);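 note: 0% = growth equal to vehicle treated cultures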; conditions: S. cerevisiae cln2 rad14 strain, active compounds read high
How it was run: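 Strain: cln2 rad14 yeast, altered in cell cycle control and DNA damage repair. Read-out: growth inhibition vs vehicle.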

[10] = NCI Yeast Anticancer Drug Screen. Data for the bub3 strain (AID 167); conditions: S. cerevisiae bub3 mutant strain, active compounds read high
How it was run: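 In this screen, a yeast mutant lacking normal mitotic checkpoint function is challenged with compound. Relative growth versus vehicle gives the inhibition value.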

[11] = NCI Yeast Anticancer Drug Screen. Data for the mlh1 strain (AID 171);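 note: 0% = growth of vehicle-treated control cultures of the same strain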; conditions: S. cerevisiae mlh1 strain growth inhibition, active compounds read high
How it was run: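 Test agents were incubated with yeast bearing a defined DNA damage repair or cell cycle control alteration; values are growth inhibition normalised to vehicle-treated cultures.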

[12] = NCI Yeast Anticancer Drug Screen. Data for the sgs1 strain (AID 173);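 note: 0% = growth of vehicle-only control cultures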; conditions: S. cerevisiae sgs1 mutant, active compounds read high
How it was run: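 Strain with an altered DNA repair or cell cycle pathway exposed to compound. Growth then measured. Value = inhibition versus vehicle control.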

[13] = NCI Yeast Anticancer Drug Screen. Data for the mlh1 rad18 strain (AID 175); conditions: S. cerevisiae mlh1 rad18 strain growth inhibition, active compounds read high
How it was run: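 A repair-deficient yeast strain is exposed to test compound, and growth is scored relative to vehicle-treated controls.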

[14] = NCI Yeast Anticancer Drug Screen. Data for the rad18 strain (AID 177); conditions: S. cerevisiae rad18 mutant growth inhibition, active compounds read high
How it was run: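 DNA-repair-defective yeast; compound treatment; growth inhibition scored against vehicle.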

[15] = NCI Yeast Anticancer Drug Screen. Data for the sgs1 mgt1 strain (AID 161);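 note: 0% = growth of cultures given vehicle only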; conditions: S. cerevisiae sgs1 mgt1 strain, active compounds read high
How it was run: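 Growth of a repair-deficient yeast mutant was monitored after compound treatment and expressed as inhibition relative to vehicle-treated cultures.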

[16] = NCI Yeast Anticancer Drug Screen. Data for the wt2 strain (AID 169);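 note: 0% = growth of vehicle-treated yeast cultures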; conditions: S. cerevisiae wt2 strain growth inhibition, active compounds read high
How it was run: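 Growth of compound-treated yeast is measured and expressed as inhibition relative to vehicle-only controls.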

[17] = at 5.0 µM (retest, dose inferred, filed as 0.5)
[18] = at 50.0 µM (retest, dose inferred, filed as 5.0)

## COc1cc([C@@H]2c3cc4c(cc3[C@H](OC3OC5COC(C(C)C)OC5C(O)C3O)C3COC(=O)[C@@H]32)OCO4)cc(OC)c1O (stereo not given in full)
[1]; at 1.2 µM
  growth inhibition: -10%
[1]; at 3.7 µM
  growth inhibition: -17%
[1]; at 11.0 µM
  growth inhibition: -26%
[1]; at 33.0 µM
  growth inhibition: 35%
[1]; at 100.0 µM
  growth inhibition: 78% (active)
[2]; at 1.2 µM
  growth inhibition: -25%
[2]; at 3.7 µM
  growth inhibition: -31%
[2]; at 11.0 µM
  growth inhibition: 12%
[2]; at 33.0 µM
  growth inhibition: -18%
[2]; at 100.0 µM
  growth inhibition: 9%
[3]; at 1.2 µM
  growth inhibition: -15%
[3]; at 3.7 µM
  growth inhibition: -19%
[3]; at 11.0 µM
  growth inhibition: -46%
[3]; at 33.0 µM
  growth inhibition: -41%
[3]; at 100.0 µM
  growth inhibition: -37%
[4]; at 1.2 µM
  growth inhibition: -31%
[4]; at 3.7 µM
  growth inhibition: -8%
[4]; at 11.0 µM
  growth inhibition: -32%
[4]; at 33.0 µM
  growth inhibition: -29%
[4]; at 100.0 µM
  growth inhibition: 22%
[5]; at 1.2 µM
  growth inhibition: -22%
[5]; at 3.7 µM
  growth inhibition: -32%
[5]; [17]
  growth inhibition: 18%
[5]; at 11.0 µM
  growth inhibition: -11%
[5]; at 33.0 µM
  growth inhibition: 42%
[5]; [18]
  growth inhibition: 96% (active)
[5]; at 50.0 µM
  growth inhibition: 1.85%
[5]; at 100.0 µM
  growth inhibition: 82% (active)
[6]; at 1.2 µM
  growth inhibition: 4%
[6]; at 3.7 µM
  growth inhibition: 1%
[6]; [17]
  growth inhibition: 9%
[6]; at 11.0 µM
  growth inhibition: -17%
[6]; at 33.0 µM
  growth inhibition: -5%
[6]; [18]
  growth inhibition: 47%
[6]; at 50.0 µM
  growth inhibition: 22.4%
[6]; at 100.0 µM
  growth inhibition: 34%
[7]; at 1.2 µM
  growth inhibition: -14%
[7]; at 3.7 µM
  growth inhibition: -27%
[7]; at 11.0 µM
  growth inhibition: -11%
[7]; at 33.0 µM
  growth inhibition: -22%
[7]; at 100.0 µM
  growth inhibition: 8%
[8]; at 1.2 µM
  growth inhibition: -3%
[8]; at 3.7 µM
  growth inhibition: 3%
[8]; at 11.0 µM
  growth inhibition: 3%
[8]; at 33.0 µM
  growth inhibition: -22%
[8]; at 100.0 µM
  growth inhibition: 7%
[9]; [17]
  growth inhibition: 10%
[9]; [18]
  growth inhibition: 9%
[9]; at 50.0 µM
  growth inhibition: 13.6%
[10]; at 1.2 µM
  growth inhibition: -66%
[10]; at 3.7 µM
  growth inhibition: -39%
[10]; [17]
  growth inhibition: 10%
[10]; at 11.0 µM
  growth inhibition: -50%
[10]; at 33.0 µM
  growth inhibition: -63%
[10]; [18]
  growth inhibition: 21%
[10]; at 50.0 µM
  growth inhibition: 8.5%
[10]; at 100.0 µM
  growth inhibition: -2%
[11]; at 1.2 µM
  growth inhibition: -31%
[11]; at 3.7 µM
  growth inhibition: -8%
[11]; at 11.0 µM
  growth inhibition: -32%
[11]; at 33.0 µM
  growth inhibition: -29%
[11]; at 100.0 µM
  growth inhibition: 22%
[12]; at 1.2 µM
  growth inhibition: -6%
[12]; at 3.7 µM
  growth inhibition: -9%
[12]; at 11.0 µM
  growth inhibition: 1%
[12]; at 33.0 µM
  growth inhibition: -5%
[12]; at 100.0 µM
  growth inhibition: 45%
[13]; [17]
  growth inhibition: 18%
[13]; [18]
  growth inhibition: 44%
[13]; at 50.0 µM
  growth inhibition: -64.6%
[14]; at 1.2 µM
  growth inhibition: 6%
[14]; at 3.7 µM
  growth inhibition: -5%
[14]; at 11.0 µM
  growth inhibition: 2%
[14]; at 33.0 µM
  growth inhibition: -21%
[14]; at 100.0 µM
  growth inhibition: 41%

## CC[N+](CC)(CC)c1ccccc1
[1]; at 1.2 µM
  growth inhibition: 8%
[1]; at 3.7 µM
  growth inhibition: -7%
[1]; at 11.0 µM
  growth inhibition: 0%
[1]; at 33.0 µM
  growth inhibition: -3%
[1]; at 100.0 µM
  growth inhibition: -6%
[2]; at 1.2 µM
  growth inhibition: -21%
[2]; at 3.7 µM
  growth inhibition: -27%
[2]; at 11.0 µM
  growth inhibition: -28%
[2]; at 33.0 µM
  growth inhibition: -26%
[2]; at 100.0 µM
  growth inhibition: -28%
[3]; at 1.2 µM
  growth inhibition: -8%
[3]; at 3.7 µM
  growth inhibition: -14%
[3]; at 11.0 µM
  growth inhibition: -14%
[3]; at 33.0 µM
  growth inhibition: -22%
[3]; at 100.0 µM
  growth inhibition: -20%
[4]; at 1.2 µM
  growth inhibition: 1%
[4]; at 3.7 µM
  growth inhibition: 1%
[4]; at 11.0 µM
  growth inhibition: -6%
[4]; at 33.0 µM
  growth inhibition: 8%
[4]; at 100.0 µM
  growth inhibition: -8%
[5]; at 1.2 µM
  growth inhibition: 19%
[5]; at 3.7 µM
  growth inhibition: 24%
[5]; [17]
  growth inhibition: 17%
[5]; at 11.0 µM
  growth inhibition: 16%
[5]; at 33.0 µM
  growth inhibition: 14%
[5]; [18]
  growth inhibition: 98% (active)
[5]; at 50.0 µM
  growth inhibition: 62.5%
[5]; at 100.0 µM
  growth inhibition: 21%
[6]; at 1.2 µM
  growth inhibition: -5%
[6]; at 3.7 µM
  growth inhibition: -3%
[6]; [17]
  growth inhibition: 35%
[6]; at 11.0 µM
  growth inhibition: -8%
[6]; at 33.0 µM
  growth inhibition: 1%
[6]; [18]
  growth inhibition: 98% (active)
[6]; at 50.0 µM
  growth inhibition: -1.75%
[6]; at 100.0 µM
  growth inhibition: 8%
[7]; at 1.2 µM
  growth inhibition: -28%
[7]; at 3.7 µM
  growth inhibition: -36%
[7]; at 11.0 µM
  growth inhibition: -34%
[7]; at 33.0 µM
  growth inhibition: -33%
[7]; at 100.0 µM
  growth inhibition: -25%
[15]; [17]
  growth inhibition: -21%
[15]; [18]
  growth inhibition: -13%
[15]; at 50.0 µM
  growth inhibition: 39.8%
[8]; at 1.2 µM
  growth inhibition: 16%
[8]; at 3.7 µM
  growth inhibition: 5%
[8]; at 11.0 µM
  growth inhibition: 8%
[8]; at 33.0 µM
  growth inhibition: -11%
[8]; at 100.0 µM
  growth inhibition: -8%
[10]; at 1.2 µM
  growth inhibition: 16%
[10]; at 3.7 µM
  growth inhibition: 15%
[10]; [17]
  growth inhibition: 31%
[10]; at 11.0 µM
  growth inhibition: 15%
[10]; at 33.0 µM
  growth inhibition: 19%
[10]; [18]
  growth inhibition: 26%
[10]; at 50.0 µM
  growth inhibition: 75.5% (active)
[10]; at 100.0 µM
  growth inhibition: 11%
[16]; at 1.2 µM
  growth inhibition: -23%
[16]; at 3.7 µM
  growth inhibition: -32%
[16]; at 11.0 µM
  growth inhibition: -32%
[16]; at 33.0 µM
  growth inhibition: -23%
[16]; at 100.0 µM
  growth inhibition: -30%
[12]; at 1.2 µM
  growth inhibition: -15%
[12]; at 3.7 µM
  growth inhibition: -21%
[12]; at 11.0 µM
  growth inhibition: -22%
[12]; at 33.0 µM
  growth inhibition: -19%
[12]; at 100.0 µM
  growth inhibition: -23%
[13]; [17]
  growth inhibition: 30%
[13]; [18]
  growth inhibition: 99% (active)
[13]; at 50.0 µM
  growth inhibition: 26.2%
[14]; at 1.2 µM
  growth inhibition: 3%
[14]; at 3.7 µM
  growth inhibition: 10%
[14]; at 11.0 µM
  growth inhibition: 6%
[14]; at 33.0 µM
  growth inhibition: 3%
[14]; at 100.0 µM
  growth inhibition: 10%
